# Assay results from PubChem BioAssay AID1259420 (Broad Institute, 2018).
# Screen size: about 1,000 compounds; about 250 (25%) were called active. Inconclusive results (about 31%) are left out. The list is a sample of the results. Measured potencies and affinities stand elsewhere. A number with no mark means an inactive call. How the calls were made is not given here.
# Assay: compound activity on host-cell Toxoplasma growth – dose response (AID 1259420);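 further: host cells were HeLa; final incubation lasted 72 hours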
# Conditions: Toxoplasma gondii growth in host cells, no IFN-gamma
compound,measurement,setting,value
OC1(c2cccc(C(F)(F)F)c2)CCN(Cc2ccc3[nH]ccc3c2)CC1,max activity,at 19.5 µM unless noted,6.52% [at 0.16 µM]
O=C(Cc1cccnc1)N1CC(=O)N2[C@H](CO)[C@@H](c3ccc(C#CC4CCCCC4)cc3)[C@@H]2C1,max activity,at 0.6 µM,-7.69%
same,max activity,at 19.5 µM,16.4%
Cc1cc(C(=O)N2CCC(c3cc4c(ncn4C)c(NCC4CC4)n3)CC2)ccc1Cl,max activity,at 19.5 µM unless noted,13.8%
Cc1ccccc1S(=O)(=O)N1CCCCN2[C@@H](CO)[C@@H](c3ccc(C#CCN(C)C)cc3)[C@@H]2C1,max activity,at 19.5 µM unless noted,48.3%
O=S(=O)(c1ccc(F)cc1)N1CCCCN2[C@H](C1)[C@H](c1ccc(-c3cncnc3)cc1)[C@@H]2CO,max activity,at 19.5 µM unless noted,22.3%
Cc1ccccc1S(=O)(=O)N1CCCCN2[C@H](C1)[C@@H](c1ccc(C#CCN(C)C)cc1)[C@@H]2CO,max activity,at 19.5 µM unless noted,-29.9% [at 10 µM]
Cc1ccccc1-c1ccc([C@H]2[C@H]3CN(S(=O)(=O)Cc4ccccc4)CCCCN3[C@H]2CO)cc1,max activity,at 19.5 µM unless noted,24.5%
COc1cccc(-c2ccc([C@H]3[C@H](CO)N4C(=O)CN(C(=O)c5cccnc5)C[C@@H]34)cc2)c1,max activity,at 19.5 µM unless noted,-9.74% [at 1.2 µM]
O=C(C1CCOCC1)N1CC(=O)N2[C@@H](CO)[C@H](c3ccc(/C=C/c4ccccc4)cc3)[C@@H]2C1,max activity,at 19.5 µM unless noted,7.51% [at 5 µM]
CC(=O)N1CCC(N(C)Cc2cc(C(C)(C)C)n[nH]2)CC1,max activity,at 19.5 µM unless noted,-9.85%
COCC(=O)N1CCC2(CC1)CC1(CCN(CC(C)C)CC1)C(=O)N2C,max activity,at 19.5 µM unless noted,-12.4% [at 10 µM]
COc1cccc(S(=O)(=O)N2CC[C@@H]3[C@H]2c2cc(C#Cc4cccnc4)ccc2N[C@@H]3CO)c1,max activity,at 19.5 µM unless noted,17.4%
O=S(=O)(c1ccccc1F)N1CC[C@@H]2[C@H](CO)Nc3ccc(C4=CCCCC4)cc3[C@@H]21,max activity,at 19.5 µM unless noted,-15.7% [at 5 µM]
CNC(=O)NCC1CCC2(CCN(Cc3ccccc3)CC2)CO1 (stereo not drawn),max activity,at 19.5 µM unless noted,-9.71% [at 2.6 µM]
OC[C@H]1[C@H](c2ccc(-c3cccc(F)c3)cc2)[C@H]2CN(Cc3cncnc3)CCCCN21,max activity,at 19.5 µM unless noted,16.3%
N#Cc1c(N2C[C@@H]3NCCO[C@H]3C2)c(F)cc2c(=O)c(C(=O)O)cn(C3CC3)c12,max activity,at 19.5 µM unless noted,9.32% [at 1.2 µM]
Cc1ccc(N2CCC[C@]3(C(=O)O)CN(CCN(C)C)C[C@H]3C2)nn1,max activity,at 19.5 µM unless noted,-23.7% [at 5 µM]
COc1cccc(-c2nn(CC3CC3)c3c2[C@@H]2CN(Cc4ccccc4)C[C@@H]2C3)c1,max activity,at 19.5 µM unless noted,19.1%
Cc1ccc(Cl)cc1N(CC(=O)Nc1c(F)cccc1F)S(C)(=O)=O,max activity,at 19.5 µM unless noted,8.21% [at 1.2 µM]
CC(=O)NCC(=O)N1CCC2(CC1)CC(c1ccccc1)C(=O)N2 (stereo not drawn),max activity,at 19.5 µM unless noted,-12.4% [at 10 µM]
CN(C)CCO[C@@H]1CN(C(=O)Cc2ccsc2)[C@H]2CCCO[C@@H]12,max activity,at 19.5 µM unless noted,-11.4% [at 10 µM]
CN1CCN(C(=O)Cc2ccsc2)Cc2cccnc21,max activity,at 19.5 µM unless noted,-16.3% [at 2.6 µM]
Cc1ccsc1C(=O)N1CCc2nc(-c3cnn(C)c3)nc(NC(C)C)c2C1,max activity,at 19.5 µM unless noted,-6.87%
Cc1ccccc1-c1ccc([C@@H]2[C@H]3CN(C(=O)c4ccncc4)CC(=O)N3[C@H]2CO)cc1,max activity,at 19.5 µM unless noted,7.3% [at 5 µM]
CN1[C@@H]2Cn3c(ccc(/C=C/c4ccccc4)c3=O)[C@H]1[C@@H](C(=O)NC1Cc3ccccc3C1)[C@@H]2CO,max activity,at 19.5 µM unless noted,-16.6% [at 2.6 µM]
Cc1cnn(C(C)C(=O)N2CCc3[nH]nc(-c4ccc(F)c(F)c4)c3C2)c1 (stereo not drawn),max activity,at 19.5 µM unless noted,14% [at 0.16 µM]
Nc1ccc(S(=O)(=O)NC(=O)c2ccccc2)cc1,max activity,at 19.5 µM unless noted,6.39% [at 0.3 µM]
CO[C@H]1CCN(c2ccc(C)nn2)[C@H]1Cc1cnn(C)c1,max activity,at 19.5 µM unless noted,46.8%
C[C@]12CCC3=C4CCC(=O)C=C4CC[C@H]3[C@@H]1CC[C@@]2(O)CC#N,max activity,at 19.5 µM unless noted,-3.24% [at 0.3 µM]
C=CCO[C@@H]1CCN(c2cc(OC)ncn2)[C@H]1Cc1cnn(C)c1,max activity,at 19.5 µM unless noted,-8.84% [at 5 µM]
Cc1nnc(N2C[C@@H](Oc3ncccc3F)[C@@H]3OCCC[C@@H]32)s1,max activity,at 19.5 µM unless noted,-11.4% [at 0.16 µM]
Cc1ccc(-c2cc(C(F)(F)F)nn2-c2ccc(S(N)(=O)=O)cc2)cc1,max activity,at 19.5 µM unless noted,-6.96% [at 0.08 µM]
